# Compound activity from PubChem BioAssay.
# An excerpt weighted towards active compounds, which were near 21% of everything screened.
# ELG1 DNA repair – qHTS screen for small molecules that inhibit ELG1-dependent DNA repair in human embryonic kidney (HEK293T) cells expressing luciferase-tagged ELG1 | HEK293T ELG1-luciferase reporter, luminescence, 16 h; DNA damage induced by 5-fluorouridine | Potency, µM (titrated, usually from 46.1 µM), for the others: at the highest dose activity change, negative = inhibition, hits mostly inhibitors | 330,000 tested, 2.3% active; also: potency is read from the fitted curve at half-maximal effect; nearly all actives have a fitted effect of over 55% in size
#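 In this reporter screen, reduction of luminescence relative to DMSO vehicle indicated activity. Compounds and 5-fluorouridine were added together to 2,000 cells per well, incubated for 16 hr at 37 °C, then developed with ONE-Glo.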
# TDP1 cell noCPT – qHTS for Inhibitors of human tyrosyl-DNA phosphodiesterase 1 (TDP1): qHTS in cells in absence of CPT. DT40 Tdp1-/- hTDP1 cells, no CPT, ATP luminescence, 48 h. AID 686978, 2013. 420,000 tested, 15% active. Potency, µM (series often up to 46.2 µM), inactives show top-dose activity change, negative = growth inhibition, most hits filed as inhibitors; also: potency is read from the fitted curve at half-maximal effect; nearly all actives have a fitted effect of over 55% in size
#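 A cellular qHTS used chicken DT40 cells lacking endogenous Tdp1 but carrying stably transfected human TDP1. Compounds were applied without camptothecin, and cell growth kinetics were judged by ATP-dependent luminescence after ≥48 hr.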
# VP16 counter – VP16 counterscreen qHTS for inhibitors of ROR gamma transcriptional activity. Drosophila S2 Gal4-VP16 UAS-luciferase, luminescence, 20 h. Potency, µM (titrated, usually from 53.6 µM), for inactives: at the top dose activity, negative = inhibition, hits mostly inhibitors. 310,000 tested, 3.5% active. AID 2546, 2010;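 also: Gal4-VP16 expression switched on by copper sulfate through the metallothionein promoter; potency is read from the fitted curve at half-maximal effect; nearly all actives have a fitted effect of over 50% in size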
# IL-1B inflam inh – qHTS for Inhibitors of Inflammasome Signaling: IL-1-beta AlphaLISA Primary Screen. activity change, % at 57.5 µM. 360,000 tested, 4.7% active. THP-1 LPS/ATP IL-1B secretion, AlphaLISA, 16 h; hits give low values; in the data active = activity change below about -50%; inconclusive = mostly about -30% to -49%
#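 Secreted IL-1B measured by AlphaLISA bead assay after 16 h compound exposure of THP-1 cells; compounds (final up to 57.5 uM) added 1 h before LPS (250 ng/mL) and ATP (1.25 mM) stimulation; lower signal means less secretion.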
# TDP1 cell CPT – qHTS for Inhibitors of human tyrosyl-DNA phosphodiesterase 1 (TDP1): qHTS in cells in presence of CPT. chicken DT40 Tdp1-/-;hTDP1 cells + 20 nM CPT, ATP luminescence, 48 h. AID 686979, 2013. 420,000 tested, 12% active. Potency, µM (titrated, usually from 46.2 µM), for inactives: at the top dose activity change, negative = growth inhibition, actives largely listed as inhibitors; also: potency is read from the fitted curve at half-maximal effect; nearly all actives have a fitted effect of over 55% in size
#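 Chicken DT40 Tdp1-/- cells complemented with human TDP1, 400 cells/well, exposed to compounds plus 20 nM camptothecin for at least 48 h at 37 C; viability read as ATP content by CellTiter-Glo luminescence.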
# RORgamma inh – qHTS for inhibitors of ROR gamma transcriptional activity. Nuclear receptor ROR-gamma (Mus musculus), P51450. Drosophila S2 Gal4-RORgamma UAS-luciferase reporter, 20 h. Potency, µM (top dose mostly 53.6 µM), for the others: top-dose activity change, negative = inhibition, most hits filed as inhibitors. 310,000 tested, 5.4% active; also: potency is read from the fitted curve at half-maximal effect; nearly all actives have a fitted effect of over 60% in size
# Target sequence (P51450 whole entry, looked up, the tested form may be a part): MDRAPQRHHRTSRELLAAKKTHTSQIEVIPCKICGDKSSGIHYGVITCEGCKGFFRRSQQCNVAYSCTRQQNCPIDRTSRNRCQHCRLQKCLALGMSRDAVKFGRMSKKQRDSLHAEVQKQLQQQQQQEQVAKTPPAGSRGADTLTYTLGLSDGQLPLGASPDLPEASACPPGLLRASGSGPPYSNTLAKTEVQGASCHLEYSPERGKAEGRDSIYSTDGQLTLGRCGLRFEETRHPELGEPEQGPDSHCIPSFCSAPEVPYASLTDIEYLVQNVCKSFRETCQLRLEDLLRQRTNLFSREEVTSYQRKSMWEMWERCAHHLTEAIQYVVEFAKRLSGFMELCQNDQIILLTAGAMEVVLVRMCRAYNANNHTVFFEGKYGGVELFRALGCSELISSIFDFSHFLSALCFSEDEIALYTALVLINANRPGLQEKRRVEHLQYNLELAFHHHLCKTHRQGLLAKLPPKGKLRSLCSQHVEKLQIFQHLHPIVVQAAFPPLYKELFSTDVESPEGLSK
#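 Luciferase reporter read in Schneider cells carrying Gal4-RORγ (mouse) and UAS-Photinus luciferase; cells given compound 1 h before 700 uM copper sulfate induction, then incubated 20 h at ambient temperature.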
# The depositor's hits bear a star; ? = inconclusive; / = no result given; [ ] = dose if it differs, or a comment. Unless noted, calls follow the shape of the dose curve; as a rule, active = well fitted curve in the direction sought with a large enough effect; inconclusive = small, poorly fitted or top-dose-only effect, or another doubt; inactive = no such curve, though single readings can be large; an effect the other way counts as inactive or inconclusive. % is scaled to controls: 0 for no effect and ±100 for the full control effect.
SMILES,ELG1 DNA repair,TDP1 cell noCPT,VP16 counter,IL-1B inflam inh,TDP1 cell CPT,RORgamma inh
CCOC(=O)N=Nc1c(O)n(CC)c2ccccc12,-4%,-6%,?,-9,-23%,30%
CCOC(=O)OCC1OC(C#Cc2ccccc2)C=CC1Oc1cccc(N(C)C)c1 (configuration not stated),/,/,-3%[10 µM],/,/,-17%[10 µM]
O=C(Oc1ccc(OC(=O)c2ccco2)c(S(=O)(=O)c2ccc(Cl)cc2)c1)c1ccco1,-6%,16µM*,?,-8,-22%,?
O=C(COC(=O)CNC(=O)c1ccccc1)NCCc1ccccc1,-10%,11%,0%,0,15%,10µM*
CCOC(=O)c1c(NC(C)=O)sc2c(OC)c(Br)ccc12,-5%,-22%,1%,-18,-20%,1%
Cc1ccc(CNC(=O)[C@H]2O[C@@H](n3cnc4c(N)ncnc43)[C@H](O)[C@@H]2O)o1,/,-2%,/,20,-4%,/
Cc1cccc(NC(=O)c2ccccc2Br)n1,?,-23%,5%,40,-20%,-34%
OC(c1cccc(Cl)c1)c1ncc(-c2cccc3ccccc23)[nH]1 (configuration not stated),/,16µM*,/,-21,21µM*,/
COCCn1c(=NC(=O)c2sc3ccccc3c2Cl)sc2cc(S(N)(=O)=O)ccc21,?,13µM*,?,17,?,6%
O=C(Nc1ccc([N+](=O)[O-])cc1)c1ccc(Cn2cc([N+](=O)[O-])cn2)cc1,?,13µM*,8%[10 µM],-8,18µM*,38%
CCOC(=O)c1c(-c2ccc(C)o2)csc1NC(=O)CN(C)CC(=O)Nc1ccc(C)cc1,15µM*,?,?,30,?,13µM*
Cc1ccc(CSc2nnc(SCC(=O)N/N=C/C=C/c3ccco3)s2)cc1,?,?,11µM*,35,?,7.1µM*
CC1(c2ccc(Cl)cc2)NC(=O)N(CC(=O)N2CCN(C(=O)c3cccs3)CC2)C1=O (configuration not stated),/,?,/,17,-28%,/
CC(=O)Nc1cccc(NC(=O)C(=O)c2cn(CC(=O)N3CCCCC3)c3ccccc23)c1,3%,?,-3%,-3,23µM*,36%
COc1ccccc1OCC(=O)N1CCCC(Nc2ccc(C)c(C)c2)C1 (configuration not stated),-5%,-16%,-2%,-14,?,26%
O=C(Nc1ccc(CN2CCOCC2)cc1)c1cc2ccccc2o1,?,?,?,-11,?,11µM*
Cc1noc(C)c1S(=O)(=O)N(C)C[C@H]1OCCCC[C@H](C)Oc2ccc(NC(=O)CCCN(C)C)cc2C(=O)N([C@H](C)CO)C[C@@H]1C,/,-13%,/,-11,-17%,/
C=CCC[C@H](Cc1ccc(F)cc1)C(=O)OC[C@@H](NC(=O)[C@@H](CC=C)CC(=O)N[C@@H](CO)Cc1ccccc1)C(C)(C)C,?,21µM*,/,-60*,21µM*,/
CCOc1ccccc1NC(=O)C(OC(=O)c1ccccc1NS(=O)(=O)c1cccs1)c1ccccc1 (configuration not stated),1%,?,-19%,47,-16%,-6%
Cn1c(-c2ccc3c(c2)OCO3)cc(=O)c2ccccc21,-31%,-11%,-19%,-6,-23%,21%
O=C1OCCC1Sc1nnc(-c2ccccc2Br)n1Cc1ccccc1 (configuration not stated),0%,0%,-5%,-54*,-1%,10%
CCCCOc1ncnc2c1[nH]c1ccc(F)cc12,?,8.2µM*,7.9µM*,?,9.2µM*,?
